We go through 51 compounds from PubChem BioAssay AID1851 (National Center for Advancing Translational Sciences (NCATS), 2009).

Molecules are shown by their SMILES. Out of some 16,000 compounds screened, about 2,600 (16%) were called active. Another 20% or so got no clear call; they are omitted. These entries were drawn from the full list. Unmarked numbers belong to inactive results. Calls follow the shape of the dose curve; as a rule, active = well fitted curve in the direction sought with a large enough effect; inconclusive = small, poorly fitted or top-dose-only effect, or effect the other way; inactive = no such curve, though single readings can be large or run the other way.
% is scaled to controls: 0 for no effect and ±100 for the full control effect.

The target in this assay is Cytochrome P450 2D6 (Homo sapiens) (UniProt P10635). Put plainly: Cytochrome panel assay with activity outcomes. Particulars: recombinant CYP, pro-luciferin dealkylation, luminescence, p450-cyp2d6; series mostly up to 57.1 µM; activity, negative = inhibition: at the top concentration.
Chain of Cytochrome P450 2D6 (Homo sapiens) (P10635 whole entry, looked up): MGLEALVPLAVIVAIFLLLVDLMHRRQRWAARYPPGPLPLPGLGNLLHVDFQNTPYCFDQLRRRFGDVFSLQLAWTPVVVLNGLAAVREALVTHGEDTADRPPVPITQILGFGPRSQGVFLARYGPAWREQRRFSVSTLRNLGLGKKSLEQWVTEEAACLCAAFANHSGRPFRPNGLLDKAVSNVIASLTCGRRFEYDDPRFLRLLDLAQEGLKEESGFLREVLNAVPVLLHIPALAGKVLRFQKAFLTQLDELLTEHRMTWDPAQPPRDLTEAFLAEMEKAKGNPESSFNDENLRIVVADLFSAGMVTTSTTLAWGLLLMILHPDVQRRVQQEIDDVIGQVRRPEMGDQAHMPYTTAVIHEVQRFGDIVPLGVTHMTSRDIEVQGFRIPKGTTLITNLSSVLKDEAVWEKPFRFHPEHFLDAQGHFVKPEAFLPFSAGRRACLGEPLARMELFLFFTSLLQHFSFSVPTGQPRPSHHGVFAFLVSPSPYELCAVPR
For `CCOC(=O)CN(C(=O)CCC(=O)Nc1cc(C)on1)C(C(=O)NC1CCCC1)c1cccnc1` (stereo unspecified), the “activity, negative = inhibition” value was 27.1%.
As a reminder, the AC50 is the concentration at which the activity in the assay is half-maximal. For `Cn1c(=O)c2c(nc(C(=N)SCC(=O)O)n2C)n(C)c1=O`, the “activity, negative = inhibition” value is 1.35% [at 11.4 µM].
For the compound `COc1cccc(Nc2ncc3nc(-c4cn(C)c5ccccc45)c(=O)n(CCC#N)c3n2)c1`, the “activity, negative = inhibition” value was -4.27%.
For the compound `CNc1ccnc(-c2ccccc2C(F)(F)F)n1`, the “activity, negative = inhibition” value is -1.5%.
On to `CCOC(=O)C1(C(=O)O)NC(=O)CC1c1ccccc1` (stereo unspecified), for which the “activity, negative = inhibition” value is -5.68%.
In the case of `CCOc1c2ccc(C(=O)NCCCCc3ccccc3)cc2nn1CC`, the concentration at half-maximal activity (AC50) was 0.794 µM (active).
As to `OC[C@@H](O)COc1cccc2ccccc12`, the “activity, negative = inhibition” value is 8.76%.
On to `COc1cccc([C@H](O)Cn2cc(-c3ccc(CON=C(C)C)cc3)nn2)c1`, for which the activity, negative = inhibition is 4% [at 11.4 µM].
With `O=C(O)[C@H]([C@H]1NCCS1)N1Cc2ccccc2C1`, the activity, negative = inhibition is 5.75% [at 11.4 µM].
Regarding `Cc1csc(NC(=O)CNS(=O)(=O)c2cccs2)n1`, the “activity, negative = inhibition” value was 1.06%.
Same read-out and setting: to `CN1CCN(c2ncc3nc(-c4cc(F)cc(F)c4)c(=O)n(CCC#N)c3n2)CC1` belongs 17.6%; to `Cc1[nH]n(-c2ccccc2)c(=O)c1CCOC(=O)c1cccc(C(F)(F)F)c1`, -23.9%; to `NC(=O)CN1CCN(c2nc(-c3ccc(F)cc3)cs2)CC1`, -6.06%.
For `O=C1[C@H]2[C@H]3[C@H](O)[C@H](O)C/C(=N/OC[C@@H](O)COCc4ccco4)[C@H]3CC[C@@H]2C(=O)N1C[C@@H]1CCCO1`, the activity, negative = inhibition is 14.8% [at 11.4 µM].
Still for that read-out and setting: to `CC(C)n1c(N2CCN(C(=O)Nc3ccccc3)CC2)nc2ccccc21` belongs -28.3%.
Same read-out and setting: to `N#Cc1cccc(-c2nccc(NCc3cccnc3)n2)c1` belongs -0.221%.
With `O=C(CC(c1ccccc1)c1ccccc1)Nc1ccc2c(c1)OCCO2`, the concentration at half-maximal activity (AC50) is 0.251 µM (active).
For the compound `COc1ccc(C(=O)N/N=C/c2cccc3cccnc23)cc1`, the “activity, negative = inhibition” value is -11.4%.
Same read-out and setting: to `COc1ccccc1C(c1nnnn1C(C)(C)C)N1CCCc2ccccc21` (stereo unspecified) belongs 3.94%; to `CC1=CC(=C2C(=O)c3ccccc3C2=O)C=C(C)N1Cc1ccco1`, 17.1%.
Consider `CC[C@H](NC(C)C)[C@H](O)c1ccc(O)c(O)c1`, for which the concentration at half-maximal activity (AC50) is 10 µM (active).
Turning to `CNc1nc(-c2cccc(NS(C)(=O)=O)c2)nc2ccccc12`, the “activity, negative = inhibition” value was -8.43%.
On the same count and under the same terms, with `O=C(NC1CCCC1)c1cccnc1N1CCCCCC1` the figure was 11.3%.
Consider `CCNc1ncc2nc(-c3cc(F)cc(F)c3)c(=O)n(-c3ccccc3)c2n1`, for which the AC50 was 0.1 µM (active).
On to `Cc1ccc(-c2ccc(/C=N/NC(=S)Nc3ccccc3)o2)cc1[N+](=O)[O-]`, for which the “activity, negative = inhibition” value was 5.91%.
As for `N#CCCn1c(=O)c(-c2ccccc2)nc2cnc(Oc3cccc(Cl)c3)nc21`, the “activity, negative = inhibition” value was 2.25%.
Same read-out and setting: to `O=C(COc1ccccc1-c1ccccc1)N/N=C/c1cccc2ccccc12` belongs -20.7%; to `Cc1ccc(NC(=O)N(Cc2ccco2)C(C)c2ccco2)cc1C` (stereo unspecified), -5.98%.
`Cn1c(=O)c2[nH]c(CCCCC(=O)O)nc2n(C)c1=O`: the activity, negative = inhibition is -13.7% [at 11.4 µM].
`NC(N)=NC(N)=Nc1ccccc1` (tested in a mixture with another compound): the activity, negative = inhibition is -8.99% [at 11.4 µM].
With `Cc1ccccc1NC1=NC(=S)N(c2ccccc2)C12CCOC(C)(C)C2` (stereo unspecified), the “activity, negative = inhibition” value is 0.784%.
As for `C[C@H](N)CCCC(C)(C)O`, the activity, negative = inhibition was 2.07% [at 25.6 µM].
Regarding `O=[N+]([O-])c1ccc2nc(-c3ccc(Cl)cc3)n(OCc3ccccc3)c2c1`, the “activity, negative = inhibition” value was -6.03%.
For `COc1ccccc1CN1CCCC2(CCN(C(=O)c3ccncc3)CC2)C1`, the AC50 was 3.16 µM (active).
`O=C(CSc1nnnn1C1CCCC1)Nc1ccc(F)cc1`: the concentration at half-maximal activity (AC50) was 14.1 µM (active).
Still for that read-out and setting: with `COc1ccc2[nH]cc(CCNc3ncnc4ccc(-c5ccoc5)cc34)c2c1` the figure was 5.01 µM (active).
For the compound `CCCc1nnc(NC(=O)CN2C(=O)C3C4C=CC(C4)C3C2=O)s1` (stereo unspecified), the “activity, negative = inhibition” value is 13.7%.
In the case of `C/C(=N/O)c1ccc2cc(Br)c3ccccc3c2c1`, the half-maximal activity concentration (AC50) is 0.0251 µM (active).
`COCCn1c(=O)cnc2cnc(Oc3cccc(Cl)c3)nc21`: the “activity, negative = inhibition” value is -1.14%.
Turning to `N#Cc1cccc(NC(=O)N2CCCC3(CCN(C(=O)c4cc(C(F)(F)F)cc(C(F)(F)F)c4)CC3)C2)c1`, the “activity, negative = inhibition” value was -13.8%.
`COc1ccc(NC(=O)c2cccs2)c([N+](=O)[O-])c1`: the “activity, negative = inhibition” value was -10%.
Turning to `COc1ccc2[nH]cc(CCNc3cc(-c4ccccc4C)ncn3)c2c1`, the AC50 was 7.94 µM (active).
As for `CCOC(=O)Cc1cc(=O)n2[nH]c(C)c(C#N)c2n1`, the “activity, negative = inhibition” value was -21%.
Consider `CC(C)c1ccc(CN(C(=O)C2COc3ccccc3O2)C2CCS(=O)(=O)C2)cc1` (stereo unspecified), for which the AC50 was 14.1 µM (active).
Regarding `c1ccc2c(CC3=NCCN3)cccc2c1`, the AC50 is 7.94 µM (active).
On to `Cc1nc(-n2[nH]c3c(c2=O)CCCC3)[nH]c(=O)c1Cc1ccccc1`, for which the “activity, negative = inhibition” value was 17.8%.
Still for that read-out and setting: to `COC(=O)Cn1cnc(=O)c(C#N)c1/C=C/N(C)C` belongs 3.9%; to `Cc1cc(C)nc(NS(=O)(=O)c2ccc(N)cc2)n1`, -0.0096% [at 25.6 µM]; to `NC(N)=NC(N)=Nc1ccccc1`, 2.4%.
As for `CCCc1cc2c(=O)c(-c3ccc4c(c3)OCCO4)coc2cc1OC(=O)c1ccco1`, the “activity, negative = inhibition” value was -18.9%.
In the case of `COCCn1c(=O)c(-c2cc(F)cc(F)c2)nc2cnc(N3CCN(C)CC3)nc21`, the “activity, negative = inhibition” value is -3.39%.
